Pol III holo inh = blocks replication by bacterial DNA polymerase III holoenzyme; reconstituted DNA polymerase III holoenzyme replication, biochemical; Potency, µM (top dose mostly 57.1 µM), inactives show top-dose activity change, negative = inhibition; actives 0.25% (n = 71,000); AID 603; further: on the % scale 0 is the no-effect control and ±100 the full control effect
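Reconstituted *E. coli* holoenzyme (0.35 nM Pol III, 1 nM beta, 154 nM SSB, 2 nM primase) was preincubated with compound for 15 min at RT. Synthesis on 1.4 nM ssM13Gori ran 35 min, then was stopped with PicoGreen/EDTA and read as dsDNA fluorescence.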
Caspase-7 inhib = caspase-7 (human) inhibition, allosteric or competitive. actives 0.02% (n = 75,000). Potency, µM (highest dose often 57.5 µM), inactives show at the top dose activity change, negative = inhibition, hits mostly inhibitors. recombinant caspase-7, Ac-DEVD-AFC fluorescence rate. AID 889; active means well fitted inhibition curve with a large enough effect in the main read-out, with a control signal flat, not every such curve was filed as active; inconclusive means small, poorly fitted or top-dose-only effect, or a change in a side signal; further: % of control where 0% means no effect
Tau fil binding = binds recombinant human tau filaments. recombinant tau filaments, thioflavin S fluorescence, 15 h; filaments grown with octadecylsulfate alongside compound. Potency, µM (titrated, usually from 57.1 µM), without a hit: top-dose activity change, negative = inhibition. P10636. actives 2% (n = 71,000);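 further: on the % scale 0 is the no-effect control and ±100 the full control effect; actives lower thioflavin S fluorescence by blocking filaments or displacing dye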
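Read-out: ThS fluorescence, 450 nm excitation/510 nm emission; lower signal marks blocked filament formation or displaced dye. Tau at 1 uM with 30 uM ODS, 10 uM ThS, 5 mM DTT, 100 mM NaCl, 10 mM HEPES pH 7.4; 15 h, 37 C.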
Casp1 inh = allosteric or competitive inhibitors of human caspase-1 | P29466 | Caspase-1 enzyme, Ac-WEHD-AFC fluorogenic rate | Potency, µM (highest dose often 57.5 µM), for inactives: top-dose activity change, negative = inhibition, usual class: inhibitors | actives 0.03% (n = 75,000) | AID 900;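 further: plate controls were vehicle for no effect and no substrate for full effect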
ALOX15 inhib = inhibitors of human 15-lipoxygenase (ALOX15) | Potency, µM (highest dose often 57.1 µM), for inactives: at the highest dose activity change, negative = inhibition, most hits filed as inhibitors | actives 1.4% (n = 74,000) | purified 15hLO-1, xylenol orange hydroperoxide absorbance; further: on the % scale 0 is the no-effect control and ±100 the full control effect; nearly all actives have a fitted effect of over 55% in size
Target sequence (P16050 whole entry, looked up): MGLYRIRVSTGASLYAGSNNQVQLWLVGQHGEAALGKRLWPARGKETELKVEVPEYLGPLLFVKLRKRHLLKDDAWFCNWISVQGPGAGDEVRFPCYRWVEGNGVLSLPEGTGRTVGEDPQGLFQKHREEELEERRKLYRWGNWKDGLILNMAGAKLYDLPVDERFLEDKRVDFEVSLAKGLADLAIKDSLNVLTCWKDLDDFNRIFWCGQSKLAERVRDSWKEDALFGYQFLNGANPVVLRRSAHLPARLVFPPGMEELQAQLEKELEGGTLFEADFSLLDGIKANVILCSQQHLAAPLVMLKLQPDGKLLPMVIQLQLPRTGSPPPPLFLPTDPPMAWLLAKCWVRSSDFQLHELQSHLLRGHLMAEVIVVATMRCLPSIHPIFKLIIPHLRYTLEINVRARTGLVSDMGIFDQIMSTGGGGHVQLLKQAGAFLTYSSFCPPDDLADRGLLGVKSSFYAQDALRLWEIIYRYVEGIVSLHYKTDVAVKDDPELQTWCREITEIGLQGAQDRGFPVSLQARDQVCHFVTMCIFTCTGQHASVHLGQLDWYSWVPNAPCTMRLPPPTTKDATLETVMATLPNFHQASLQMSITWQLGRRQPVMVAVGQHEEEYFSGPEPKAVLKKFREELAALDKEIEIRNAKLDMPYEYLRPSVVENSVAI
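Hydroperoxide formed from arachidonic acid (50 uM) by purified human 15hLO-1 (40 nM) oxidizes ferrous iron, and the ferric-xylenol orange complex is read at 573 versus 405 nm. Compounds were preincubated 15 min; reaction ran 6 min at room temperature.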
The depositor's hits bear a star; i = inactive; ? = inconclusive; . = not tested or not shown; ! = not confirmed by another sample; [ ] = remark or other dose. Shown are actives, neighbours in structure and some others; about 3.2% of the full set was active somewhere. Unless noted, the call rests on the fitted dose curve; in most records, active means well fitted curve in the direction sought with a large enough effect; inconclusive means small, poorly fitted or top-dose-only effect, or another doubt; inactive means no such curve, though single readings can be large; an effect the other way counts as inactive or inconclusive. Potency means the concentration at half of the fitted maximal effect.

SMILES	Pol III holo inh	Caspase-7 inhib	Tau fil binding	Casp1 inh	ALOX15 inhib
CC(=O)C(Sc1nc(N2CCOCC2)nc(N2CCOCC2)n1)C(=O)Nc1ccccc1 (stereo unspecified)	-5%	-24%	23%	-16%	16µM*
COc1ccc(OC)c(S(=O)(=O)NCc2ccccc2)c1	1%	-1%	10%	-6%	9%
COCCn1c(C)nc2oc3ccc(Br)cc3c(=O)c2c1=O	-9%	-14%	16µM*	-2%	8%
O=C1[C@H]2[C@H]3[C@H](O)[C@H](O)C/C(=N/OC[C@@H](O)COCc4ccco4)[C@H]3CC[C@@H]2C(=O)N1c1cccc(Oc2ccccc2)c1	.	-1%[11.5 µM]	.	-3%[11.5 µM]	2%[11.4 µM]
COc1ccc(-c2nc(=S)[nH][nH]2)cc1	0%	0%	11%	-2%	-25%
O=C(O)CCCC[C@@H]1SC[C@H]2NC(=O)N[C@H]12	-7%	.	?	.	.
CCC[C@@H]1C[C@@]1(CCC)[C@@H](NC(=O)Oc1ccccc1)c1ccc(C(=O)OC)cc1	-4%	-1%	?	-3%	-1%
CCCOc1ccc(N2C(=O)CC(N(O)c3ccccc3)C2=O)cc1 (stereo unspecified)	5%	1%	25µM*	-1%	-15%
CC1CCN(c2nc3c(c(=O)n(C)c(=O)n3C)n2CCSc2nc3ccccc3o2)CC1	-8%	-1%	16%	2%	3%
CCCCCCCC/C=C\CCCCCCCC(=O)NCCO	0%	0%	32µM*!	-4%	3%[25.6 µM]
O=C(Nc1nc(-c2ccccc2)cs1)c1cccs1	2%	-4%	27%	-4%	13µM*
Cc1onc(-c2ccccc2)c1C(=O)OCC(=O)Nc1ccc2c(c1)OCO2	-1%	-3%	3%	-1%	-3%
CCn1c(=O)[nH]c2cc(C(=O)N3CCN(c4ccccc4)CC3)ccc2c1=O	-5%	-2%	2%	1%	0%
O=c1c(O)cc(C2Oc3cc(O)cc(O)c3CC2O)cc2c(C3Oc4cc(O)cc(O)c4CC3O)cc(O)c(O)c12 (stereo unspecified)	.	-27%	.	?	?
O=C(NCCN1CCCCC1)c1ccc(-n2c(=O)c(=O)[nH]c3ccccc32)cc1	.	-2%	.	1%	-5%
Oc1c(C(Nc2nc3ccccc3s2)c2ccco2)ccc2cccnc12 (stereo unspecified)	0%	5%	-29%	-5%	33%
C[Si](C)(c1ccc(C(=O)O)cc1)c1ccc(C(=O)O)cc1	-15%[11.4 µM]	2%[11.5 µM]	5%[11.4 µM]	-3%[11.5 µM]	-29%[11.4 µM]
CC(=O)Nc1cccc(C(=O)Oc2cccc(C)c2)c1O	0%	1%	-5%	-2%	16µM*
COc1ccc(/C=C/N(CCc2ccc(OC)c(OC)c2)C(=O)C(F)(F)F)cc1	.	0%[11.5 µM]	.	-3%[11.5 µM]	3%[11.4 µM]
CC(C)(C)c1c2c(c(C(C)(C)C)c3c1OCN(Cc1ccccc1)C3)OCN(Cc1ccccc1)C2	-16%[11.4 µM]	-7%[11.5 µM]	-3%[11.4 µM]	2%[11.5 µM]	?
NC(=O)CNCCC(c1ccccc1)c1ccccc1	-6%	-1%	-6%	0%	20µM*!
O=C(Nc1ccc(N2CCN(C(=O)c3ccccc3)CC2)cc1)c1ccc(Br)o1	0%	-2%	-27%	0%	-10%
C/C=C/OC(=O)NC(c1ccccc1)[C@]1(C(C)=O)CCCC1=O (stereo partly specified)	.	1%[11.5 µM]	.	2%[11.5 µM]	-4%[11.4 µM]
CSc1ccc2c(c1)N(CC[C@H]1CCCCN1C)c1ccccc1S2	-3%[25.6 µM]	0%[25.7 µM]	4µM*!	3%[25.7 µM]	?
Cc1ccc2oc3c(c(=O)c2c1)C(c1cccc(O)c1)N(c1ccccn1)C3=O (stereo unspecified)	6%	-6%	13µM*	5%	-11%
SMILES	Pol III holo inh	Caspase-7 inhib	Tau fil binding	Casp1 inh	ALOX15 inhib
CO[C@@H]1COC(=O)[C@H](C)NC(=O)C/C=C\[C@@H](C)[C@@H](NS(=O)(=O)c2ccc(C)cc2)COC(=O)C/C=C\[C@@H]1C	.	1%[11.5 µM]	.	-1%[11.5 µM]	5%[11.4 µM]
O=c1c(-c2cccc(Cl)c2)nc2cncnc2n1Cc1ccccc1Cl	-7%	-11%	6.3µM*	-7%	5%
COc1ccc2[nH]cc(CCNc3ccnc(-c4ccccc4C)n3)c2c1	0%	-7%	16µM*	-8%	?
Cc1nc(N)sc1-c1csc(Nc2ccccc2)n1	-1%	-6%	20µM*	-2%	?
O=S(=O)(Nc1ccc2c(c1)OCO2)c1ccc(Br)s1	3%	2%	20µM*	1%	25µM*
COc1ccccc1CNc1ncnc2ccc(-c3ccc(N(C)C)cc3)cc12	-5%	-23%	2µM*	-15%	-18%
